Results filed as inconclusive are left out. Calls of active or inactive are those of the source. Calls follow the shape of the dose curve; as a rule, active = well fitted cell-killing curve with a large enough effect; inconclusive = small, poorly fitted or top-dose-only effect, or effect the other way; inactive = flat fitted curve, though single readings scatter.
Legend:
Assay in all cases: Primary qHTS to identify gynecologic anti-cancer compounds using libraries of approved drugs and bioactive compounds (AID 1345084); also: nearly all actives have a fitted effect of over 55% in size
Settings in all cases: Gynecologic cancer cell panel viability, ATPlite luminescence, 48 h; series mostly up to 57.5 µM
PA-1 = tested on: PA-1
Summary of the method: (§1)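 48 h compound exposure at 37 C, 5% CO2; five-point qHTS. ATPlite luminescence readout of cell ATP.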

Tov-21-G = tested on: Tov-21-G
Summary of the method: as §1

Tov112D = tested on: Tov112D
Summary of the method: as §1

Measured: Potency

CC1CCC2(C(=O)O)CCC3(C)C(=CCC4C5(C)C[C@@H](O)[C@@H](O)C(C)(CO)C5CCC43C)C2C1(C)O (stereo not given in full)
inactive: all assays above

CCCCOc1nc(N)c2c(n1)N(Cc1cccc(CN3CCCC3)c1)CC(=O)N2
inactive: all assays above

OCC(O)C(c1c[nH]c2ccccc12)c1c[nH]c2ccccc12 (stereo not given)
inactive: all assays above

CCCC(C(=O)O)c1c(C)nc2ccc(Cl)cc2c1-c1ccccc1 (stereo not given)
inactive: all assays above

COc1ccccc1Oc1c(NS(=O)(=O)c2ccc(C)cn2)nc(-c2ccncc2)nc1OC
inactive: all assays above

H-DPPDPDRFYGMM-NH2
inactive: all assays above

C=C[C@H]1[C@H](O[C@@H]2O[C@H](CO)[C@@H](O)[C@H](O)[C@H]2O)OC=C2C(=O)N3Cc4c([nH]c5ccccc5c4=O)[C@@H]3C[C@H]21
inactive: all assays above

CCC(C)C1NC(=O)C2C(C)CCN2C(=O)C(CC(O)CO)OC(=O)CCNC(=O)C(C)N(C)C(=O)C(C(C)C)N(C)C1=O (stereo not given)
inactive: all assays above

COc1c2c(c(C)c3c1C(=O)OC3)OC1(C)CC(O)C34OC(OC)(CC(O)C3(C)C1C2)OC4(C)C (stereo not given)
inactive: all assays above

CC/C=C\CC1C(CC(=O)O)CCC1OC1OC(CO)C(O)C(O)C1O (stereo not given)
inactive: all assays above

OC[C@@]1(O)CO[C@@H](OC[C@H]2O[C@@H](OCc3ccccc3)[C@H](O)[C@@H](O)[C@@H]2O)[C@@H]1O
inactive: all assays above

COC(=O)[C@H](Cc1ccc([N+](=O)[O-])cc1)NC(=O)c1cccc2ccccc12
inactive: all assays above

C=C(C)[C@H]1CC[C@]2(C(=O)O)CC[C@]3(C)C(CCC4[C@@]5(C)CCC(=O)C(C)(C)C5CC[C@]43C)C12 (stereo not given in full)
inactive: all assays above

CC(C)CC[C@@H](O)[C@](C)(O)[C@H]1CC[C@@]2(O)C3=CC(=O)[C@@H]4C[C@@H](O)[C@@H](O)C[C@]4(C)[C@H]3CC[C@]12C
inactive: all assays above

Cc1nc2ccccc2c(-c2ccc3c4c(ccnc24)CCO3)c1[C@H](OC(C)(C)C)C(=O)O
inactive: all assays above

COc1ccc(C2COc3cc(O)ccc3C2)c(O)c1OC (stereo not given)
inactive: all assays above

CC(C)(O)C1CC=C(C(=O)OC[C@H]2O[C@@H](Oc3cc(C(=O)O)cc(O)c3O)[C@H](O)[C@@H](O)[C@@H]2O)CC1 (stereo not given in full)
inactive: all assays above

CC1(C)C[C@H]2C=C(C=O)[C@]3(C(=O)O)C[C@]3(C)[C@H]2C1
inactive: all assays above

CCOC(=O)C(CCc1ccccc1)NC1CCCN2CCCC(C(=O)O)N2C1=O (stereo not given)
inactive: all assays above

O=C(OC(C(F)(F)F)C(F)(F)F)N1CCN(Cc2cccc(Oc3ccccc3)c2)CC1
inactive: all assays above

CC(CCc1ccc(O)cc1)O[C@@H]1O[C@H](CO[C@@H]2OC(CO)[C@H](O)[C@H]2O)[C@@H](O)[C@H](O)[C@H]1O (stereo not given in full)
inactive: all assays above

CC(=O)OC1(C)CC(O)C2(O)C=COC(OC3OC(CO)C(O)C(O)C3O)C12 (stereo not given)
inactive: all assays above

COc1cc(CO)cc(OC)c1O[C@@H]1O[C@H](CO)[C@@H](O)[C@H](O)[C@H]1O
inactive: all assays above

CC(C)(O)C1OC1C1=CC(=O)C2(C)OC2C1O (stereo not given)
inactive: all assays above

COc1cc2c(c(O)c1OC/C=C(\C)CC/C=C(/C)CCC=C(C)C)CN(C(CCC(=O)O)C(=O)O)C2=O (stereo not given)
inactive: all assays above

C/C(CO)=C1/CCC23COC(C2)C(O)(C(=O)O)CCC13 (stereo not given)
inactive: all assays above

CC(C)/C=C1/NC(=O)C(C(C)C)n2c1nc1c(O)cccc1c2=O (stereo not given)
inactive: all assays above

O=C(OC[C@H]1O[C@H](O[C@H]2CO[C@H](CO)[C@@H](O)[C@@H]2O)[C@H](O)[C@@H](O)[C@H]1O)c1ccccc1
inactive: all assays above

C/C=C/C=C/C=C/C(=O)OC1C=C2C(O)OC(=O)[C@]2(O)[C@@]2(C)CCCC(C)(C)[C@H]12 (stereo not given in full)
inactive: all assays above

C[C@@]1(O)[C@H](O)[C@@H](CO)O[C@H]1n1cnc2c(=O)[nH]c(N)nc21
inactive: all assays above

— PubChem BioAssay (NCATS)
